High-throughput results (PubChem BioAssay)
The entries come from a sample that favours hits as a whole.
Methyltransferases: Primary Screen for Target Class Profiling of Small Molecule Inhibitors of Methyltransferases. AID 1745853, 2022. actives 3.9% (n = 25,000). purified enzyme, MTase-Glo SAH luminescence; stronger effect = lower value. calls only at 40 µM; call rule not given here
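Each enzyme was assayed with SAM and its substrate. SAH formation detected by MTase-Glo luminescence; single-point 40 uM screen[…].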
Starred values were filed as active, the others as inactive; ! = not active in a repeat. % is set by controls: 0 for no effect and ±100 for the full control effect.

`CCCNC(=O)N[C@@H]1C=C(C(=O)N[C@H](CC(C)C)C(N)=O)C[C@@H](O)[C@@H]1O` gave Methyltransferases inactive.
Screening CC(C)=CCC[C@](C)(O[C@@H]1O[C@H](CO)[C@@H](O)[C@H](O)[C@H]1O)[C@H]1CC[C@]2(C)[C@@H]1[C@H](O)CC1[C@@]3(C)CC[C@H](O)C(C)(C)C3[C@@H](O[C@@H]3O[C@H](CO)[C@@H](O)[C@H](O)[C@H]3O)C[C@]12C (some centres not stated) returned Methyltransferases inactive.
CC(=O)NCC(=O)N1C2CCC1c1cc(Nc3ncc(C(F)(F)F)c(NC4CCC4)n3)ccc12 (configuration not stated) was read as Methyltransferases active.
CC(=O)c1c(O)cc(O[C@@H]2O[C@H](CO)[C@@H](O)[C@H](O)[C@H]2O)cc1O was read as Methyltransferases inactive.
COc1cccc(CN2C(=O)c3c(NC(C)=O)c4ccccc4n3CC2(C)C(=O)NCCC(C)C)c1 (configuration not stated) was read as Methyltransferases inactive.
For CC(C)S(=O)(=O)NC[C@H](C)c1ccc(-c2ccc(CCNS(C)(=O)=O)cc2)cc1 the results were Methyltransferases inactive.
N#Cc1ccc(C(=O)N2CCC(Cc3nc(-c4cccnc4)n[nH]3)C2)cc1 (configuration not stated) was read as Methyltransferases inactive.
`OC[C@H]1O[C@@H](Oc2cc(O)cc(/C=C/c3ccc(O)cc3)c2)[C@H](O)[C@@H](O)[C@@H]1O` gave Methyltransferases active!.
For CCNC(=O)N1CCC(N2C(=O)C3(CCCC3)C2c2ccccc2)CC1 (configuration not stated) the results were Methyltransferases inactive.
Screening N#C/C(=C1\Nc2ccccc2S1)c1ccnc(NCCc2cccnc2)n1 returned Methyltransferases active.
For CC1(C)[C@H]2CC[C@@H](CNC(=O)c3ccc4ccccc4n3)[C@@H]1C2 the results were Methyltransferases inactive.
Screening CCOc1ccccc1NC(=O)c1ncn2c1C(=O)N(C1CC1)C(C)(C(=O)NCc1ccc(OC)cc1)C2 (configuration not stated) returned Methyltransferases inactive.
`O=C(Cn1nc2n(Cc3ccc(F)cc3)c(=O)c3ccccc3n2c1=O)Nc1cccc(Cl)c1` gave Methyltransferases inactive.
Screening O=c1ccc2ccc(O)c(O)c2o1 returned Methyltransferases inactive.
`COc1cc(C2Oc3c(OC)cc(CCCO)cc3C2CO)ccc1O[C@H]1O[C@H](C)[C@@H](O)[C@H](O)[C@@H]1O` (some centres not stated) gave Methyltransferases inactive.
Screening CN(C)CCNC(=O)c1cc2n(n1)CC(C)(C(=O)NCc1ccccc1)N(C)C2=O (configuration not stated) returned Methyltransferases inactive.
`CN1C(=O)c2cc(C(=O)NCc3cccnc3)nn2CC1(C)C(=O)NC1CCCC1` (configuration not stated) gave Methyltransferases inactive.
`Fc1ccc2c(CCNCc3cccc(OCC(F)(F)C(F)F)c3)c[nH]c2c1` gave Methyltransferases active.
Cc1ccc([N+](=O)[O-])cc1S(=O)(=O)N(C)/N=C/c1cnc2ccc(Br)cn12 was read as Methyltransferases active.
Screening COc1cc(C(=O)NC2CCN(C)CC2)ccc1Nc1ncc2c(n1)N(C1CCCC1)CC(F)(F)C(=O)N2C returned Methyltransferases active.
Screening CC(=O)N1CCCC1c1nc(C2CN(S(=O)(=O)c3cccc(C)c3)C2)no1 (configuration not stated) returned Methyltransferases inactive.
`C=C1C(=O)OC2/C=C(\CO)CC/C=C(\C=O)CC(OC(=O)CC(C)C)C12` (configuration not stated) gave Methyltransferases active.
Screening Cc1cccc(-c2ncc(CN(CCC(N)=O)Cc3ccccc3)cn2)c1 returned Methyltransferases inactive.
Screening CN(Cc1nccs1)c1ncnc2ccc(-c3ccc4c(c3)OCO4)cc12 returned Methyltransferases active.
Screening COc1cc(-c2ccc(O)cc2)c(OC)c(O)c1C1=CC(=O)OC1CC(=O)O (configuration not stated) returned Methyltransferases inactive.
`CCC(C)NC(=O)c1ccc2c(=O)n(CC(C)C)c3nn(CC(=O)c4cccc(Cl)c4)c(=O)n3c2c1` (configuration not stated) gave Methyltransferases inactive.
For C=C1C(=O)O[C@H]2C1CCC(C)=C1C(=O)C=C(C)[C@@]12O (some centres not stated) the results were Methyltransferases inactive.
Screening COc1cc(O)cc2c1C(=O)OC(C)CCCCCCC2 (configuration not stated) returned Methyltransferases inactive.
`CCN(CC)CCCN1C(=O)c2cc3oc(C)cc3n2CC1(C)C(=O)NC1CCCCC1` (configuration not stated) gave Methyltransferases inactive.
For CCCn1c(=O)c2ccc(Cl)cc2n2c(SCc3cccc(OC)c3)nnc12 the results were Methyltransferases inactive.
Screening COc1ccc(CN2CCCC3(CC(c4cccc(C(F)(F)F)c4)=NO3)C2)cc1 (configuration not stated) returned Methyltransferases inactive.
For Cn1c(=O)c2ccc(C(=O)NC3CCCCC3)cc2n2c(SCC(=O)c3ccccc3)nnc12 the results were Methyltransferases inactive.
Screening O=C1NCCOCCCN(S(=O)(=O)c2cccs2)[C@H]2CCCC[C@@H]12 returned Methyltransferases inactive.
Screening Cc1noc(C)c1-c1nccc2c(=O)cc(-c3ccccn3)oc12 returned Methyltransferases inactive.
O=C(CC[C@@H]1CNC(=O)[C@@H]2C[C@H](NC(=O)C3CC3)CN12)NCc1cccs1 was read as Methyltransferases inactive.
Screening CC(C)c1ccc(N2CC(C(=O)N(C)C3CCSCC3)CC2=O)cc1 (configuration not stated) returned Methyltransferases inactive.
For C=C1C(=O)OC2/C=C(\COC(C)=O)CC/C=C(\C=O)CC(OC(=O)CC(C)C)C12 (configuration not stated) the results were Methyltransferases inactive.
Cc1cnc(C2CCOCC2)n1C1CCCN(S(=O)(=O)c2ccccc2)C1 (configuration not stated) was read as Methyltransferases inactive.
CCOCCCNC(=O)c1cc2cn(C3CC3)cc2s1 was read as Methyltransferases inactive.
Clc1ncoc1-c1c[nH]c2ccccc12 was read as Methyltransferases inactive.
`Cc1[nH]c(=O)c(C#N)cc1-c1ccncc1` gave Methyltransferases inactive.
